Laboratory results as given in PubChem BioAssay AID1159580 (chemical genetic matrix, 2015).
Among all 5,500 compounds or so, about 2,000 (36%) were called active. Roughly 18% stayed inconclusive and do not appear here. Rule as the data show it: active = normalized growth mostly below about 0.91 (no sharp cut-off); inconclusive = no clear call, values can overlap the other calls; inactive = mostly above about 0.92. Some of the results follow.

Assay: chemical genetic growth profiling, strain panel (AID 1159580);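 also: tested at 20 µM; growth read once vehicle control cultures reached saturation at 30 °C; 1 = growth at the plate median or of vehicle wells; lower values mean less growth of the strain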
Conditions: S. cerevisiae deletion strains, growth OD

Measured: normalized growth

CCCCCCNC(=O)n1cc(F)c(=O)[nH]c1=O
inactive: locus YAL021C, strain ccr4, active compounds read low 0.934 | locus YAL030W, strain snc1, active compounds read low 0.96 | locus YBL061C, strain skt5, active compounds read low 0.972 | locus YBR023C, strain chs3, active compounds read low 0.937 | locus YBR171W, strain sec66, active compounds read low 0.996 | locus YBR231C, strain swc5, active compounds read low 0.988 | locus YCL011C, strain gbp2, active compounds read low 0.91 | locus YCR088W, strain abp1, active compounds read low 0.934 | locus YDL005C, strain med2, active compounds read low 0.941 | locus YDL040C, strain nat1, active compounds read low 0.991 | locus YDR001C, strain nth1, active compounds read low 0.995 | locus YDR297W, strain sur2, active compounds read low 0.978 | locus YDR334W, strain swr1, active compounds read low 0.93 | locus YDR392W, strain spt3, active compounds read low 0.776 | locus YEL061C, strain CIN8 (second series), active compounds read low 0.95 | locus YER111C, strain swi4, active compounds read low 0.923 | locus YGL167C, strain pmr1, active compounds read low 0.918 | locus YGL227W, strain vid30, active compounds read low 0.99 | locus YGL240W, strain doc1, active compounds read low 0.971 | locus YHR013C, strain ard1, active compounds read low 0.933 | locus YJL095W, strain BCK1 (second series), active compounds read low 0.945 | locus YJL115W, strain asf1, active compounds read low 0.941 | locus YJL154C, strain vps35, active compounds read low 0.943 | locus YKL160W, strain elf1, active compounds read low 0.907 | locus YKR026C, strain gcn3, active compounds read low 0.993 | locus YKR091W, strain srl3, active compounds read low 0.975 | locus YLL026W, active compounds read low 0.974 | locus YLL041C, strain sdh2, active compounds read low 0.979 | locus YLR027C, strain aat2, active compounds read low 0.956 | locus YLR342W, strain FKS1, active compounds read low 0.938 | locus YLR370C, strain arc18, active compounds read low 0.923 | locus YLR384C, strain iki3, active compounds read low 0.963 | locus YML120C, strain ndi1, active compounds read low 0.92 | locus YMR058W, strain fet3, active compounds read low 0.926 | locus YMR125W, strain sto1, active compounds read low 0.958 | locus YMR129W, active compounds read low 0.987 | locus YMR205C, strain PFK2, active compounds read low 0.898 | locus YMR231W, strain pep5, active compounds read low 0.942 | locus YNL209W, strain ssb2, active compounds read low 0.959 | locus YNL322C, strain KRE1 (second series), active compounds read low 0.936 | locus YNR049C, strain mso1, active compounds read low 0.931 | locus YOR070C, strain gyp1, active compounds read low 0.958 | locus YOR080W, strain dia2, active compounds read low 0.968 | locus YOR265W, strain rbl2, active compounds read low 0.968 | locus YPL240C, strain hsp82, active compounds read low 0.978
active: locus YAL026C, strain drs2, active compounds read low 0.849 | locus YBR009C, strain hhf1, active compounds read low 0.861 | locus YBR279W, strain paf1, active compounds read low 0.834 | locus YCL016C, strain dcc1, active compounds read low 0.86 | locus YCL069W, strain vba3, active compounds read low 0.842 | locus YDR069C, strain doa4, active compounds read low 0.803 | locus YDR137W, strain rgp1, active compounds read low 0.553 | locus YDR159W, strain sac3, active compounds read low 1.22 [resistant] | locus YDR195W, strain ref2 0.678 | locus YDR335W, strain msn5, active compounds read low 0.782 | locus YEL003W, strain gim4, active compounds read low 0.895 | locus YEL037C, strain rad23, active compounds read low 0.894 | locus YER015W, strain faa2, active compounds read low 0.889 | locus YER016W, strain bim1, active compounds read low 0.899 | locus YER155C, strain BEM2 (second series), active compounds read low 0.767 | locus YFR010W, strain ubp6, active compounds read low 0.757 | locus YGL173C, strain kem1, active compounds read low 0.897 | locus YGL253W, strain hxk2, active compounds read low 0.613 | locus YHR027C, strain rpn1, active compounds read low 0.911 | locus YHR030C, strain SLT2, active compounds read low 0.532 | locus YHR079C, strain IRE1, active compounds read low 0.45 | locus YHR142W, strain chs7, active compounds read low 0.741 | locus YJL092W, strain hpr5, active compounds read low 0.912 | locus YJL095W, strain BCK1, active compounds read low 0.541 | locus YJL129C, strain trk1, active compounds read low 0.76 | locus YJL164C, strain tpk1, active compounds read low 0.865 | locus YJL166W, strain qcr8, active compounds read low 0.902 | locus YJR066W, strain TOR1, active compounds read low 0.407 | locus YLL001W, strain dnm1, active compounds read low 0.773 | locus YLR113W, strain HOG1, active compounds read low 0.607 | locus YLR221C, strain rsa3, active compounds read low 0.697 | locus YLR258W, strain gsy2, active compounds read low 0.884 | locus YLR262C, strain YPT6 (second series), active compounds read low 0.528 | locus YLR320W, strain mms22, active compounds read low 0.733 | locus YLR357W, strain rsc2, active compounds read low 0.803 | locus YNL071W, strain lat1, active compounds read low 0.891 | locus YNL183C, strain NPR1, active compounds read low 0.48 | locus YNL248C, strain rpa49, active compounds read low 0.589 | locus YOR001W, strain rrp6, active compounds read low 0.257 | locus YOR083W, strain WHI5, active compounds read low 0.84 | locus YOR106W, strain vam3, active compounds read low 0.668 | locus YOR231W, strain MKK1, active compounds read low 0.41 | locus YOR270C, strain vph1, active compounds read low 0.518 | locus YOR290C, strain snf2, active compounds read low 0.723 | locus YPL051W, strain arl3, active compounds read low 0.843 | locus YPL078C, strain atp4, active compounds read low 0.77 | locus YPL106C, strain sse1, active compounds read low 0.722 | locus YPL256C, strain CLN2, active compounds read low 0.564
